This passage reports Potency, activation and outcome results from PubChem BioAssay (NCATS).

Several values for one entry are separate records, joined by “and”; a condition that tells them apart may be missing. Equal entries are not always repeated. Unmarked numbers belong to inactive results. Inconclusive results are not listed. Where a call stands in place of a potency, no number is given. Activity calls are given as the source filed them. Unless noted, calls come from the whole dose curve.

Test [1] has as its target Cytochrome P450 3A4 (Homo sapiens) (UniProt P08684). The experiment in a line: qHTS Assay for Activators of Cytochrome P450 3A4 (AID 885; active = well fitted curve in the direction sought with a large enough effect; an effect the other way counts as inactive or inconclusive; note: nearly all actives have a fitted effect of over 65% in size). Put shortly:
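Luminescent readout of luciferin formed from 25 uM Luciferin-PPXE (KM level) by 20 nM CYP3A4 in 200 mM KPO4, with 60 min NADPH-driven reaction at room temperature after 10 min compound exposure. Ketoconazole (57 uM) defined 100% inhibition.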

Test [2] concerns the target Androgen receptor (Homo sapiens) (UniProt P10275). The experiment in a line: qHTS assay for small molecule agonists of androgen receptor signaling (AID 588515; active = well fitted curve in the direction sought with a large enough effect in the signal ratio, with a control signal flat; the % refers to the signal ratio). The note with it: AR-UAS-bla HEK293, beta-lactamase ratio, agonist 16 h; active compounds read high. Summed up: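 Stimulation of an AR-responsive β-lactamase reporter in GripTite HEK293 cells was measured after 16 h compound exposure at 37 °C, via CCF4 fluorescence after 2 h RT. EC50 from Hill fits, normalized to R1881 at 30 nM.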

For test [3] the target is unchanged. The test is described as follows: qHTS assay for small molecule antagonists of androgen receptor signaling (AID 588516; active = well fitted curve in the direction sought with a large enough effect in the signal ratio, with a control signal flat, not every such curve was filed as active; the % refers to the signal ratio). Put shortly:
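AR-UAS-bla GripTite HEK 293 cells (2000/well) treated with compound titrations plus 10 nM R1881 for 16 h at 37C. Beta-lactamase read by CCF4 FRET (460/530 nm); IC50 from Hill fits, normalized to R1881 and DMSO control wells.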

Test [4] has as its target Bile acid receptor (Homo sapiens) (UniProt Q96RI1). The experiment in a line: qHTS assay for small molecule antagonists of farnesoid X receptor signaling (AID 588526). Put shortly: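 Beta-lactamase reporter antagonist mode: HEK293T FXR-UAS-bla cells, titrated compound, CDCA stimulation, 16 h 37 C, CCF4 dye 2 h RT. Data normalized to CDCA 50 uM and DMSO; Hill-fit IC50.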

The target of test [5] is Estrogen receptor (Homo sapiens) (UniProt P03372). The experiment in a line: qHTS assay for small molecule agonists of estrogen receptor alpha signaling (AID 588514). Note: nearly all actives have a fitted effect of over 70% in size. Put shortly:
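EC50 and efficacy came from Hill fits of beta-lactamase reporter signal (CCF4 dye, 2 h at room temperature) scaled between DMSO and 20 nM 17-beta-estradiol. Agonist mode: HEK293 ER-alpha-UAS-bla cells in charcoal/dextran-stripped serum medium, 18 h compound exposure at 37 C.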

The nature of test [6]: qHTS assay for small molecule agonists of the antioxidant response element (ARE) signaling pathway (AID 651741; active = well fitted activation curve with a large enough effect in the signal ratio; the % refers to the signal ratio; note: potency is the fitted concentration of half-maximal effect). Put shortly:
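Beta-lactamase reporter under ARE control in HepG2 cells, 2,000 per well, was induced by 16 h compound treatment at 37 C. Read-out was fluorescence from LiveBLAzer B/G FRET substrate after 2 h at room temperature.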

A short description of test [7]: Confirmation and Secondary Assay for Modulators of Hemoglobin Beta Chain Splicing at IVS2 654 locus (AID 910; active = well fitted curve in the direction sought with a large enough effect; an effect the other way counts as inactive or inconclusive;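 note: HeLa cells stably carrying EGFP split by mutant beta-globin IVS2-654 intron; per-well total GFP intensity by laser scanning cytometry after 2-day treatment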). From the text:
NIH Chemical Genomics Center [NCGC] NIH Molecular Libraries Screening Centers Network [MLSCN] MLSCN Grant: 1 X01 MH080684-01 PI Name: Dr. Ryszard Kole NCGC Assay Overview: Modulation of Alternative Splicing as Therapy Abnormal splicing is associated with a number of diseases, including cancer and genetic diseases such as cystic fibrosis, muscular dystrophy and beta-thalassemia. Alteration of disease associated splicing patterns provides a promising target for treatment. […] Mutations in the second intron of the b-globin gene at positions 654 or 705 are clinically relevant and cause mis-splicing which results in an out of frame gene product. […] EGFP-654 HeLa Cells as screen system. HeLa cell lines were stably transfected with a construct in which the EGFP (enhanced green fluorescent protein) cDNA was interrupted by the second intron of the beta-globin gene (IVS2-654). The ISV2 intron contains mutations which cause mis-splicing of EGFP and premature termination of EGFP which results in a nonfluorescent protein product. […] Expression of the transgene was driven by the CMV promoter. We concluded that a low molecular weight compound, which restored correct splicing of intron 2 would also generate functional EGFP protein, resulting in a fluorescent signal. Thus, the HeLa cells that express the EGFP-654 construct can be used for high throughput screening of a chemical library.
NCGC Assay Protocol Summary: Confirmatory Screening. Freshly thawed HeLa EGFP-654 cells were seeded in 5 ul of optimem media (Invitrogen) containing 2 % fetal calf serum (Hyclone) and 1x penicillin/streptomycin (Invitrogen) at a concentration of 500 cells per well in 1536-well plates. Cells were incubated overnight at 37C in 5% CO2. The next day, cells were treated with DMSO, 500 nM antisense ISV2 654 PNA control oligo, or library compound and allowed to grow at 37C in 5% CO2 for 2 days. The PNA oligo blocked the mutation site in the intron and allowed proper (wild type) splicing to occur, resulting in full length EGFP expression and also allowed for optimization of the assay parameters. Plates were read in the Acumen Explorer (TTP Labtech) using 488 nm laser excitation and 500-520 nm emission PMT filter in a 1 x 8 uM capture mode. Fluorescnet objects ranging in size from 5 to 250 uM were measured and the total peak GFP intensity for each well was used for data analysis. Keywords: Thalassemia, beta-thalassemia, beta-globin, EGFP, ISV2 654, ISV2 705, SSO, PNA, antisense, splicing, MLSMR, MLSCN, NIH Roadmap, qHTS, NCGC

Test [8] can be described thus: Confirmation and Secondary Assay for Modulators of Hemoglobin Beta Chain Splicing at IVS2 705 locus (AID 930; active = well fitted curve in the direction sought with a large enough effect; an effect the other way counts as inactive or inconclusive;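 note: HeLa cells stably expressing the EGFP-705 splicing reporter; GFP fluorescence per well restored by corrected splicing of the IVS2-705 intron in EGFP; series mostly up to about 46 µM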). Summed up:
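Secondary splice-site specificity test uses HeLa expressing CMV-driven EGFP interrupted by IVS2-705; cells were treated 2 days at 37C with 500 nM antisense PNA as positive control.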

Chain of Cytochrome P450 3A4 (Homo sapiens) (P08684 whole entry, looked up): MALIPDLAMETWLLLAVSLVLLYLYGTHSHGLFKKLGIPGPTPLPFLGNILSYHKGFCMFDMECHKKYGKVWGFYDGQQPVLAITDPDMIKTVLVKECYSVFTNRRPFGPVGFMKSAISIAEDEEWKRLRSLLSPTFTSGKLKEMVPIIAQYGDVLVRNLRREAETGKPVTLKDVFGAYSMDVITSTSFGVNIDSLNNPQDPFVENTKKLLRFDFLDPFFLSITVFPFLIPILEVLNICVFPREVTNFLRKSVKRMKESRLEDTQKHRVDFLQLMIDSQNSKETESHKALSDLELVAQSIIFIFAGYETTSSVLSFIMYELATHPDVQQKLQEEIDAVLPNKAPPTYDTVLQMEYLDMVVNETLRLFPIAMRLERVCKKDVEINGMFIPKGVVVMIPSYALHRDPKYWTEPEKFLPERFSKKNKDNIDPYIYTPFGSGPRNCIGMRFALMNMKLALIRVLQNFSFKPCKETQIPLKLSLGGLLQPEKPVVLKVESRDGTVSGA
Chain of Androgen receptor (Homo sapiens) (P10275 whole entry, looked up): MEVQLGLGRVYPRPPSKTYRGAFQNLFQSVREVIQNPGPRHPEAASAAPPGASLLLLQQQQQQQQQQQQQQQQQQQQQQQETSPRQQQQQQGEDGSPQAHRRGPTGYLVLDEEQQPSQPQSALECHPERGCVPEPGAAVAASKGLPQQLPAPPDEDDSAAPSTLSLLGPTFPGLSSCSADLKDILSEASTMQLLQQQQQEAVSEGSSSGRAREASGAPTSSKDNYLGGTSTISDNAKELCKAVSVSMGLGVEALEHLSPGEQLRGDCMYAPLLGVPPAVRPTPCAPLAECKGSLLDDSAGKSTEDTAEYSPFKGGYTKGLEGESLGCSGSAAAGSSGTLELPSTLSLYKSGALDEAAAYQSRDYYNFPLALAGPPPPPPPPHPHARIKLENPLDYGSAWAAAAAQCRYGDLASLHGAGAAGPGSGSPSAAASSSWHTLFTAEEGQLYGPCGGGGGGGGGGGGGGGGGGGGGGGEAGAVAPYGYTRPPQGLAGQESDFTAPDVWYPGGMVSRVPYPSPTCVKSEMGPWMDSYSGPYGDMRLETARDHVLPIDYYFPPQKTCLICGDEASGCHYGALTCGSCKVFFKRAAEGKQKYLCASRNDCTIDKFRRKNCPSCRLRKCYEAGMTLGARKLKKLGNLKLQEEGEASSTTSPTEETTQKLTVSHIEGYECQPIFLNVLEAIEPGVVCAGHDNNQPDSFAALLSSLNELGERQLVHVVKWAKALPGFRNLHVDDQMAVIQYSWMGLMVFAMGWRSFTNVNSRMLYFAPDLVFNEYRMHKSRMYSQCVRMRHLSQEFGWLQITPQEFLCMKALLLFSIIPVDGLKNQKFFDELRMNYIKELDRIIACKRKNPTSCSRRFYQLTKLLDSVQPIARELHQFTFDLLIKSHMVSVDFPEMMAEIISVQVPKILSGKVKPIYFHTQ
Chain of Bile acid receptor (Homo sapiens) (Q96RI1 whole entry, looked up): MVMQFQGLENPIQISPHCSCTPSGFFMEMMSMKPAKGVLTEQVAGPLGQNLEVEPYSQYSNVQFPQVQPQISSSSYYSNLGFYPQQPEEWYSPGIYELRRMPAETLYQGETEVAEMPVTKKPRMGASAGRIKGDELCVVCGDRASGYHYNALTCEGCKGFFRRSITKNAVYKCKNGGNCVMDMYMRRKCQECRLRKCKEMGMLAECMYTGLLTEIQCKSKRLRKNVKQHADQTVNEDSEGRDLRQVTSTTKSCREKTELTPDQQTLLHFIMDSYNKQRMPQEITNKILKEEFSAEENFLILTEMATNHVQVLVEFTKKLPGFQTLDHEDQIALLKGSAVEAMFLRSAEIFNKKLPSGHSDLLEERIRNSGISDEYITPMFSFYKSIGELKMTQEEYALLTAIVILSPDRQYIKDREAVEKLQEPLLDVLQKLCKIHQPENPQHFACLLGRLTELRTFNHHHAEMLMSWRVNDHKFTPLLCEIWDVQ
Chain of Estrogen receptor (Homo sapiens) (P03372 whole entry, looked up): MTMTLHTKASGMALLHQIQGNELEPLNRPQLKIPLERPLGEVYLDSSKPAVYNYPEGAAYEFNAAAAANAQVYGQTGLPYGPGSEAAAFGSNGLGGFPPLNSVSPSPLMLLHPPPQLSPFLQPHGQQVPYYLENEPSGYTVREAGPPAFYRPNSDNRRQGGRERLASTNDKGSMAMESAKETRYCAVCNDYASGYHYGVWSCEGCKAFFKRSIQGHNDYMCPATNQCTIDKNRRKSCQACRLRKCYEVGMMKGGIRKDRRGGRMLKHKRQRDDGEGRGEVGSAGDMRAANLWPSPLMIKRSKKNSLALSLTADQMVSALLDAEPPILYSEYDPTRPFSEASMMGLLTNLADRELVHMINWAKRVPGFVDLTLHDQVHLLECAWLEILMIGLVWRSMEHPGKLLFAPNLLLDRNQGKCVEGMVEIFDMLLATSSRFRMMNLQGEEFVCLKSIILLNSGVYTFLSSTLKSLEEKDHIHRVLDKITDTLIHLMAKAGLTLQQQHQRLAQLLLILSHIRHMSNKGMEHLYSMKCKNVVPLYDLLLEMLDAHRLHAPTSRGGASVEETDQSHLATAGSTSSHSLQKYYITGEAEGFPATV

Take `CC(=O)NNc1ccccc1`: the Potency result in test [1] was “inactive”. In test [2], the activation was 7.34%. For the same compound, the outcome in test [3] and in test [4] was inactive.
`C=C(Cl)CCl`: the Potency entry in test [5] and in test [6] was “inactive” throughout.
For the compound `ClCCBr`, the Potency entry in test [5] and in test [6] was “inactive” each time.
For `CC(C)[C@]12CC(=O)[C@H](C)[C@H]1C2`, the compound was classed as inactive in test [4]. Besides, the Potency result in test [6] is “inactive”.
Consider `CCC(Cl)[N+](=O)[O-]` (configuration not stated), for which, in test [5], the Potency entry was “inactive”. Besides, the call in test [4] was inactive.
For the compound `ClC(Cl)C(Cl)Cl`, the Potency result in test [5] and in test [6] was “inactive” throughout. The compound was classed as inactive in test [4].
Turning to `CC(C)Br`, the Potency result in test [5] and in test [6] was “inactive” each time. In addition, the outcome in test [4] was inactive.
In the case of `OCC(Cl)CCl` (configuration not stated), the Potency result in test [5] was “inactive”.
With `Nc1c(Cl)cc([N+](=O)[O-])cc1Cl`, the activation in test [2] is -19.7%. In addition, the outcome in test [4] was inactive.
Turning to `C=CCc1cc(OC)c2c(c1)OCO2`, in test [1], the Potency entry was “inactive”.
Regarding `CCCCNC(=O)n1c(NC(=O)OC)nc2ccccc21`, the Potency result in test [5] was “inactive”. Further, the activation in test [2] was -8.05%.
Turning to `CCCCCOC(=O)c1ccccc1C(=O)OCCCCC`, the Potency result in test [1], in test [5] and in test [6] was “inactive” in each case.
Take `O=C(Cc1ccccc1)OCc1ccccc1`: the Potency entry in test [5] is “inactive”. For the same compound, the result in test [4] was inactive.
Turning to `CC(C)(Cl)Cl`, the Potency result in test [6] is “inactive”.
As to `CNC(=O)O/N=C/C(C)(C)S(C)=O` (configuration not stated), in test [5], the Potency entry was “inactive”. Also, the call in test [4] was inactive.
For `CN(C)C(=O)Cl`, the Potency entry in test [6] was “inactive”.
As for `CCCN(CCC)c1c([N+](=O)[O-])cc(C(F)(F)F)cc1[N+](=O)[O-]`, the Potency entry in test [1] and in test [5] was “inactive” in each case. For the same compound, the compound was classed as inactive in test [7], in test [8], in test [3] and in test [4]. The activation in test [2] was -14.6% and 7.28%.
In the case of `Nc1ccccc1-c1ccccc1`, in test [6], the Potency is 42.2 µM (active).
Turning to `Cc1cc(-c2cc(C)c(N)c(C)c2)cc(C)c1N`, the Potency entry in test [1] and in test [5] was “inactive” in each case.
On to `OCCCCO`, for which, in test [4], the compound was called inactive. Further, the Potency entry in test [6] was “inactive”.
Consider `Nc1ccc(-c2ccc(N)cc2)cc1`, for which the Potency result in test [1], in test [5] and in test [6] was “inactive” throughout.
As to `Nc1ccc([N+](=O)[O-])cc1[N+](=O)[O-]`, the Potency result in test [5] is “inactive”. For the same compound, in test [2], the activation is -5.64%.
`O=Cc1ccc2c(c1)OCO2`: the outcome in test [4] was inactive.
Consider `CCOP(=S)(OCC)SCCSCC`, for which the Potency entry in test [1] and in test [6] was “inactive” each time.
Turning to `c1ccc(OCC2CO2)cc1` (configuration not stated), the Potency entry in test [6] is “inactive”.
Take `Cc1ccc(N)c(N)c1`: in test [1], the Potency entry was “inactive”. Moreover, in test [6], the Potency was 37.6 µM (active).
Consider `O=[N+]([O-])c1cccc(O)c1`, for which, in test [4], the compound was classed as inactive.
Turning to `Nc1ccc(Oc2ccc(N)cc2)cc1`, the Potency result in test [1] and in test [6] was “inactive” each time.
As to `Oc1ccc(Cl)c(Cl)c1Cl`, in test [1], the Potency entry was “inactive”. In addition, the call in test [4] was inactive. In test [6], the Potency was 42.2 µM (active).
On to `O=c1ccc(=O)[nH][nH]1`, for which, in test [2], the activation was 2.82% and 4.44%. Further, the compound was called inactive in test [3] and in test [4].
As to `Cc1ccc(N)cc1C`, in test [4], the call was inactive.
Regarding `CC(C#N)CCC#N` (configuration not stated), in test [6], the Potency result is “inactive”.
Regarding `OC[P+](CO)(CO)CO`, the Potency result in test [5] was “inactive”. In addition, the Potency in test [6] is 37.6 µM (active) and 30.6 µM (active).
For the compound `NC1CCC(CC2CCC(N)CC2)CC1` (configuration not stated), the Potency entry in test [5] and in test [6] was “inactive” throughout. In addition, in test [4], the compound was called inactive.
Consider `CCCCC(=O)Cl`, for which the outcome in test [4] was inactive.
For the compound `[N-]=[N+]=[N-]`, the activation in test [2] was -1.14%. The compound was classed as inactive in test [3]. Further, the Potency result in test [6] was “inactive”.
In the case of `CC(C)(C)C(O)(CCc1ccc(Cl)cc1)Cn1cncn1` (configuration not stated), the Potency result in test [1] and in test [6] was “inactive” throughout.
On to `CCOP(=S)(OCC)Oc1nc(Cl)c(Cl)cc1Cl`, for which the Potency entry in test [1] and in test [5] was “inactive” in each case. The compound was classed as inactive in test [7], in test [8], in test [3] and in test [4]. The activation in test [2] is 5.31% and -6.07%.
In the case of `Nc1cccc2ccccc12`, the Potency result in test [1] and in test [5] was “inactive” each time.
